TROY signal inh = TROY signaling inhibition; hit rate 0.98% among 360,000; Q293 LMP1-TROYcd NF-kB luciferase reporter, 4 h; inhibition, % at 10 µM; AID 1347056;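 active = compounds whose plate-normalised and pattern-corrected inhibition of the luciferase reporter signal at the single screening dose is 50% or more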
HSP90 refold inh = HSP90 refolding inhibition in rabbit reticulocyte lysate. luciferase refolding luminescence, 3 h. inhibition, % at 5.6 µM. hit rate 0.91% among 290,000. AID 1789;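 active = inhibition above the screen-wide mean plus 3 SD, computed separately per campaign, cut at about 16% in these data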;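 note: 0% = DMSO wells and 100% = 60 µM geldanamycin wells; inhibitors lower the luminescence because luciferase stays unfolded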
TWEAK Fn14 block = blocks TWEAK-Fn14 interaction in a reporter cell assay. TWEAK-stimulated Fn14 reporter cells, luciferase luminescence, 8 h. hit rate 2% among 360,000. AID 1159606. inhibition, % at 10 µM; in the data active = inhibition above about 50%
EBV LMP1 NFkB = inhibitors of Epstein-Barr LMP1-induced NF-kappaB reporter; LMP1-induced NF-kappaB luciferase reporter cells, luminescence; hit rate 0.69% among 350,000; inhibition, % at 12.5 µM; AID 504558; in the data active = inhibition above about 41%; inconclusive = no clear call, values can overlap the other calls;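 note: 0% = neutral control wells and 100% = reference inhibitor control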
HSF1 inhib = HSF1 inhibition; activity change, negative = inhibition, % at 7.5 µM (by protocol); AID 2098; hit rate 0.77% among 300,000; NIH3T3-HGL HSE-luciferase, MG132-induced, luminescence 8 h; hits give low values;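 active = more than half of replicate wells show activity change below -50%, luminescence cut by over half; inconclusive = some wells, but at most half, below -50%; inactive = no replicate well below -50%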;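 note: luciferase reports HSF-1 transcriptional activity via heat shock element; 0% = median of DMSO wells and -100% = zero luminescence signal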
HSF1 activator = increases HSF-1 driven luciferase reporter signal; NIH3T3-HGL HSF-1 luciferase reporter, MG132, 8 h; 100% = twice DMSO control signal; activation, % at 9 µM; hit rate 1.7% among 300,000;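 active = mean replicate activation of at least 50% with a set share of replicates each reaching 50%; inconclusive = only one of those two conditions met; inactive = mean below 50% and too few replicates reaching it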;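 note: 0% = median of the neutral control wells and 100% = twice that signal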
* = called active by the depositor; ? = inconclusive; . = no result shown. Most compounds without a hit are left out; they make up all but 4.7% or so of the library.

SMILES	TROY signal inh	HSP90 refold inh	TWEAK Fn14 block	EBV LMP1 NFkB	HSF1 inhib	HSF1 activator
CC(C)(C)c1ccc(Oc2ccc(NC(=O)c3ccco3)cn2)cc1	12.2	-0.7	78.2*	-98.8	?	-43.4
CS(=O)(=O)Nc1ccc(C2=NN(S(C)(=O)=O)C(c3ccccc3)C2)cc1 (stereo not given)	-26.4	-0.9	-18.3	65.6*	-2.5	11.8
COc1ccc(C(C)(O)c2nc(-c3cccc(O)c3)cs2)cc1 (stereo not given)	7.6	.	15.8	.	.	.
N#C/C(=C/c1ccc(Br)o1)C(N)=O	7.7	-2.8	7.2	2.3	-92.4*	-91.6
Nc1ccc(-c2nnn(Cc3ccccc3)n2)cc1	-37.9	.	65.4*	-10.0	.	.
O=C(CCC1CCCN(C(=O)c2cc3ccccc3o2)C1)NCc1ccc(F)c(F)c1 (stereo not given)	-20.5	3.5	-12.0	-20.6	43.8	52.0*
CCNC(=S)N(Cc1ccco1)Cc1cc2cc3c(cc2[nH]c1=O)OCCO3	20.3	2.2	24.1	-7.5	32.6	61.6*
CC(C)(C)OC(=O)NCc1ccc(CNC(=O)c2nc[nH]c2C(=O)NCc2ccc(CNC(=O)OC(C)(C)C)cc2)cc1	18.2	.	47.9	19.3	.	.
COc1ccc(CCCNC(=O)C2Cc3c(-c4cccc(NC(C)=O)c4)ccnc3O2)cc1 (stereo not given)	45.8	.	45.0	.	.	.
Cc1cccc(C)c1NC(=O)CN(C)C(=O)c1cccc(S(=O)(=O)N2CCN(c3ccccc3)CC2)c1	22.5	1.4	-8.4	3.2	-2.8	-1.9
Nc1ncnc(NCc2ccc(F)cc2)c1[N+](=O)[O-]	13.7	1.7	59.6*	23.3	-19.7	-29.7
CC(=NNc1nc2ccccc2o1)c1cc2ccccc2cn1	-18.8	.	33.7	57.4*	-52.0	-52.0
CCOC(=O)C(NS(=O)(=O)c1ccc(Br)cc1)C(C)C (stereo not given)	20.9	1.2	-4.0	-9.4	24.5	55.1*
O=C(CN1C(=O)C2C3C=CC(C3)C2C1=O)OCC(=O)c1ccc(Br)cc1 (stereo not given)	-5.5	-2.0	-2.3	-18.2	-60.2*	-65.7
Cn1c(=NC(=O)c2ccc(S(=O)(=O)N3CCCc4ccccc43)cc2)sc2cc(S(C)(=O)=O)ccc21	1.5	-3.7	-13.0	-3.9	-9.2	-6.4
COC(=O)c1ccc(COC(=O)C2CCN(S(=O)(=O)c3c(C)cc(C)cc3C)CC2)o1	15.4	.	-6.4	2.9	.	.
Cc1cc(NCc2ccccn2)n2ncc(-c3ccccc3)c2n1	-86.1	-0.9	18.8	-53.8	38.5	76.3*
CC(=O)SC(C[N+](=O)[O-])c1cn(C(C)=O)c2ccccc12 (stereo not given)	-11.4	1.4	14.3	-3.8	168.8	203.8*
COc1ccc(S(=O)(=O)N(C)CC(=O)Nc2ccccc2C(F)(F)F)cc1OC	.	-1.7	74.0*	-0.5	-6.1	1.9
Cc1csc(NC(=O)c2cccnc2)n1	-18.5	-3.7	82.6*	-5.6	-1.7	1.2
Cc1ccc(Nc2cc(C)nn2-c2nc(C)cc(=O)[nH]2)cc1	83.7*	0.4	108.0*	-44.7	-7.6	-7.6
C[C@H]1CCCCO[C@H](CN(C)C(=O)C2CCCCC2)[C@@H](C)CN([C@@H](C)CO)C(=O)c2cc(NC(=O)NC3CCCCC3)ccc2O1	1.6	.	-7.9	1.8	.	.
Cc1ccc(NC(=O)C2c3ccccc3-c3ccccc32)cc1	-2.2	.	-7.7	.	.	.
Cc1cc(=O)oc2cc(OCC(=O)Nc3nnc(C(C)C)s3)ccc12	-1.4	-10.1	77.4*	-8.9	-5.8	-8.0
Cc1ccc(-c2nnc(SCC(=O)Nc3ccc4c(c3)oc3ccccc34)n2C)c(Cl)c1	22.1	-7.5	67.5*	7.8	14.0	56.6*
SMILES	TROY signal inh	HSP90 refold inh	TWEAK Fn14 block	EBV LMP1 NFkB	HSF1 inhib	HSF1 activator
Cc1cccc(C)c1NC(=O)Cn1cnc2c(=O)n(C)c(=O)n(C)c21	0.2	1.3	3.5	4.1	-8.4	-9.1
CC(C)N1CCC(C)(C(=O)Nc2cccc3c2CCCC3)C1 (stereo not given)	-24.7	.	8.5	.	.	.
Cc1cccc(-n2c(C)cc(C=C3C(=O)c4ccccc4C3=O)c2C)c1	79.7*	0.2	91.9*	9.8	.	.
Cn1cnc([N+](=O)[O-])c1S(=O)(=O)c1ccc(Cl)cc1	42.6	2.9	14.3	-2.0	127.3	150.5*
Oc1ccc(-c2csc(Nc3ccc4c(c3)OCO4)n2)c(O)c1	-22.1	.	15.0	-80.4	.	.
Fc1ccc(C2CC(c3ccc(F)cc3)n3ncnc3N2)cc1 (stereo not given)	-5.3	-0.1	-8.1	9.5	-1.1	-7.8
Cn1c(=O)c2cc(NC(=S)NCc3ccccc3F)ccc2n1Cc1cccc(C(F)(F)F)c1	26.4	.	40.2	.	.	.
CC1CCCCC1NC(=O)C1CCC(CNS(=O)(=O)c2ccc3c(c2)C(C)(C)C(=O)N3C)CC1 (stereo not given)	-7.3	.	3.0	.	.	.
Cc1ccc(S(=O)(=O)N2CCCCC2C)cc1[N+](=O)[O-] (stereo not given)	8.6	16.4*	-24.7	-3.1	-9.6	0.6
O=C1N/C(=C\c2ccc(O)cc2)C(O)=C1C=NCc1ccccc1	-13.7	1.0	2.2	-31.0	41.4	64.1*
O=C1NC[C@@H](CCCCN2C[C@H](Cc3ccc(O)cc3)N(Cc3ccccc3)C(=O)C2=O)N(CC2CCCCC2)C1=O	2.9	.	6.6	.	.	.
CC(C)COc1ccc(-c2cc(C(=O)NN)[nH]n2)cc1	-49.0	15.1	-25.3	-38.2	11.7	52.1*
c1nc(NCC2CCCO2)c2[nH]cnc2n1 (stereo not given)	7.7	0.6	5.8	38.7	0.1	-2.8
COc1ccc(NC2=C(Cl)C(=O)N(CCc3ccccc3)C2=O)cc1	-35.9	1.4	-38.5	2.0	33.8	59.0*
Cc1cc(C(=O)COC(=O)C2=COCCO2)c(C)n1-c1ccc2c(c1)OCO2	-21.3	-7.0	-10.7	-34.5	-0.4	5.5
Cc1cccc(C(=O)OCC(=O)Nc2c(C)nn(-c3ccccc3)c2C)c1O	-6.6	.	-3.3	3.0	4.7	18.0
COc1ccc(/C=N/N=C2/SCC(=O)N2Cc2ccccc2)cc1	-54.2	1.2	-12.0	-39.3	35.0	66.1*
COc1cc(CNc2ncnc3c2ncn3[C@H]2CN(Cc3ccccc3)C[C@@H](COC(C)=O)O2)cc(OC)c1OC	-6.0	.	-18.8	.	.	.
COc1cccc(NC(=O)CCSc2nnc3scc(-c4ccccc4)n23)c1	16.5	3.6	-16.8	25.1	-72.9*	-78.0
Cc1nc([N+](=O)[O-])c(N2CCN(Cc3ccccc3)CC2)n1Cc1ccccc1	10.4	0.4	-10.1	-4.7	-0.6	1.0
CN1CCN(c2ccc(-c3cc(NC=O)c4ncc(-c5ccccc5)n4c3)cc2)CC1	41.4	.	22.4	.	.	.
Cc1nnc(N/N=C/c2cccc(C(F)(F)F)c2)n1N	45.8	-2.9	-6.2	14.2	24.2	32.1
O=c1c2ccccc2nnn1CSc1ccc2c(c1)OCCO2	-14.5	0.9	26.2	-35.6	49.4	76.3*
Cc1ccc(NC(=O)Cn2c(CCC(=O)O)ccc2-c2cccs2)cc1	-14.2	0.6	-15.3	-5.8	39.4	61.9*
CC1=C(C(=O)N2CCCCCC2)CC(CC(=O)NCCc2ccccn2)C(=O)N1CCCN1CCCC1=O (stereo not given)	-19.9	.	4.9	.	.	.
O=NN(Cc1cccnc1)C(=O)NC1CCCCC1	-5.0	.	27.6	.	.	.
